The structures appear in SMILES notation. Several values for one entry are separate records, joined by “and”; a condition that tells them apart may be missing. Equal values may be shown once. Among all 310,000 compounds or so, about 1,000 (0.32%) were called active. Not all results are given here. Results with a measured potency or affinity are listed apart. A number with no mark means an inactive call. How the calls were made is not given here.

What is called inhibition is the change of the read-out against control, counted positive when it falls.

This test in a line: Inhibition of PhoP regulon, Salmonella typhi GFP reporter cells, confirmation, 4 h (AID 1850).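 Further: 0% = induced wells with vehicle and 100% = uninduced wells.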 The settings on record: Salmonella Typhi PhoP-promoter GFP reporter, fluorescence, at 50 µM, stronger effect = higher value.
With `CC(C)(C)OC(=O)NCc1ccc(CNC(=O)c2[nH]cnc2C(=O)N[C@@H](Cc2ccccc2)C(=O)OC(C)(C)C)cc1`, the inhibition was -19.7%. The result for `COc1ccc(CCC(=O)NNC(=O)Nc2cccc(Cl)c2)cc1` reads -3.45%; that for `Cc1cc(C(=O)Nc2cccnc2)no1`, -7.65%; that for `N#CCSc1nc(-c2ccccc2)c2cc(Cl)ccc2n1`, -0.85%. On to `COCCCn1c(=O)c2ccccc2n(Cc2cc(C(=O)OC)ccc2OC)c1=O`, for which the inhibition is 5.08%. The result for `CCOC(=O)CC1C(=O)NCCN1C(=O)c1cccc(OC)c1` (configuration not stated) reads -7.55%; that for `COCCn1nnnc1C(c1ccc(OC)c(OC)c1)N1CCN(c2nc3ccccc3s2)CC1` (configuration not stated), -9.37%; that for `COc1ccccc1N1CCN(S(=O)(=O)CCNC(=O)C2CCCCC2)CC1`, -2.35%. As for `N#CCSCC(=O)Nc1ccc(Cl)cc1`, the figure is 6.54%.

In the case of `CCOc1ccc(NC(=O)CSC(N)=O)cc1`, the inhibition is -9.69%. The result for `O=C(N/N=C\c1ccc(O)c([N+](=O)[O-])c1)c1ccccc1-n1cccc1` reads -6.79%; that for `COc1ccc(N(CN2C(=O)c3ccccc3C2=O)C(=O)COc2ccc(Cl)cc2Cl)cc1`, -5.69%.

Turning to `CN(C)CCCN1c2ccccc2CCc2ccccc21`, the inhibition is 8.39% and 6.67%.

As to `CN(C)CCCN1c2ccccc2Sc2ccc(Cl)cc21`, the inhibition was 9.15%. As for `CCNS(=O)(=O)c1ccc(NC(=O)c2ccc(Cn3cc(Br)cn3)o2)cc1`, the figure is -4.21%; as for `O=C(CCn1nc(-c2ccccc2)c2ccccc2c1=O)N1CCN(c2ccccc2)CC1`, 6.41%; as for `CC1CCN(C(=O)Cn2cnc3c(cnn3C(C)(C)C)c2=O)CC1`, -6.14%. The result for `Cc1nc(SCC(=O)c2ccccc2)[nH]c(=O)c1Oc1ccc(Cl)cc1` reads -6%; that for `COc1ccc(C2CC(=O)c3c(ccc4ccccc34)N2)cc1OC` (configuration not stated), 2.44%; that for `Cc1ncc(/C=C2\C(=O)Nc3ccccc32)[nH]1`, -10.1%. The result for `Cc1cccc(NC(=O)CSc2nc(=O)n3ccccc3n2)c1C` reads 4.11%; that for `Fc1ccc(Nc2nnc(C(F)(F)F)s2)cc1`, -1.74%. For the compound `FC(F)(F)c1nnc(Nc2ccc(Cl)cc2)s1`, the inhibition was 13.5%. Regarding `Cc1ccc(C(=O)N/C(N)=N/c2nc3ccccc3o2)cc1`, the inhibition was -27.8%. As for `O=C(COC(=O)c1ccco1)NC(c1ccccc1)c1ccccc1`, the figure is -14.2%. As for `CN(CC(=O)O)S(=O)(=O)c1ccc2c(c1)NC(=O)CC(=O)N2`, the figure is 12.4%. As for `COc1ccccc1CN1C[C@@H]2C[C@@H](c3ccccc3C)N3CCC[C@@]23C1=O`, the figure is -4.27%; as for `COCCNc1nc(-c2cc(-c3ccccc3)on2)cc(C(C)C)n1`, -5.87%; as for `Cc1c(C(=O)Nc2c(N)nc(SCC(=O)NCC3CCCO3)[nH]c2=O)cccc1[N+](=O)[O-]` (configuration not stated), -5.44%. Regarding `CCOC(=O)C1CCN(C(=S)NC2CC3C=CC2C3)CC1` (configuration not stated), the inhibition was 6.08%. The result for `COc1ccc(-n2nc(C)cc2N)cc1` reads 4.84%; that for `COc1ccc(C(=O)NC(=S)NNC(=O)c2ccc(C)cc2)cc1`, 18.1%; that for `COc1ccc(C(=O)NNC(=S)NC(=O)c2ccc(OC)cc2)cc1`, 5.93%. The result for `Cc1cccc(C(=O)NNC(=S)NC(=O)c2ccccc2)c1` reads 18.6%; that for `COc1ccc(C(=O)NNC(=S)NC(=O)c2ccc(Cl)cc2)cc1`, 4.94%. The result for `O=C(NNC(=S)NC(=O)c1cccs1)c1ccc(O)cc1` reads -3.75%; that for `Cc1cccc(C(=O)NC(=S)NNC(=O)c2cccs2)c1`, -3.39%; that for `Cc1ccc(CSc2nnc(-c3cccc(S(=O)(=O)N4CCOCC4)c3)n2CC(C)C)cc1`, 10.2%.

As for `CCOC(=O)[C@@H]1CCNC[C@@H]1c1ccccc1`, the inhibition was -2.58%. The result for `CCC(C)Sc1nnc(NC(=O)c2ccco2)s1` (configuration not stated) reads -2.84%; that for `CC(C)(C)c1ccccc1N=Cc1ccc2ccccc2n1`, -21.3%; that for `Cc1onc(-c2ccc(Cl)cc2)c1-c1ccnn1S(=O)(=O)c1cccc(C(F)(F)F)c1`, -8.24%.

Regarding `Cc1ccccc1NC(=S)N(Cc1cccnc1)Cc1ccccc1Cl`, the inhibition is -8.27%. As for `CCOC(=O)C1CCN(Cc2c(F)cccc2Cl)CC1`, the figure is -1.3%; as for `COc1ccc(C(=O)C2CCCN(C(=O)c3ccc(F)cc3)C2)cc1OC` (configuration not stated), -6.1%; as for `O=C(Nc1ccc(F)cc1)c1cccnc1`, -6.59%. The result for `Cc1ccc(C2N=C(N)Nc3nc4ccccc4n32)cc1` (configuration not stated) reads -13.9%; that for `NC1=NC(c2ccc(Cl)cc2)n2c(nc3ccccc32)N1` (configuration not stated), -5.56%; that for `Cc1cccc(C2N=C(N)Nc3nc4ccccc4n32)c1` (configuration not stated), 1.47%. As for `CCn1c2ccccc2c2cc(C3N=C(N)Nc4nc5ccccc5n43)ccc21` (configuration not stated), the figure is 6.06%; as for `CCOC(=O)C1=C(C)Nc2nc3ccccc3n2C1c1ccccc1` (configuration not stated), -6.62%; as for `NC1=NC(c2ccccc2Cl)n2c(nc3ccccc32)N1` (configuration not stated), 4.77%.

Consider `CCCCCOc1ccc(CSCCNC(=S)Nc2ccccc2)cc1`, for which the inhibition was -18.1%. The result for `CC(C)CN(C(=O)COC(=O)CSc1ccccc1F)c1c(N)n(Cc2ccccc2)c(=O)[nH]c1=O` reads 4.09%. As for `COc1cc(C2/C(=C(\O)c3ccc4c(c3)CC(C)O4)C(=O)C(=O)N2CCN2CCOCC2)cc(OC)c1OC` (configuration not stated), the inhibition is -7.62%.

Consider `CC(C)(C)NC(=O)/C(=C/c1ccccc1F)NC(=O)c1ccc([N+](=O)[O-])cc1`, for which the inhibition was 7.24%. The result for `CC(C)NC(=O)NC(=O)CN1C(=O)NC2(CCc3ccccc3C2)C1=O` (configuration not stated) reads -20.4%. As for `C/C=C/C(=O)Nc1nnc(C2CCCCC2)s1`, the figure is -12.4%; as for `COC(=O)C1CCCCN1C(=O)c1ccc2oc(Cc3ccccc3)nc2c1` (configuration not stated), -3.48%. In the case of `COc1ccccc1CC(=O)NNS(=O)(=O)c1cccc([N+](=O)[O-])c1`, the inhibition was -15.1%.

As to `Oc1ccc(C[C@H]2CNCCN2CC2CCCCC2)cc1`, the inhibition is -0.4%. The result for `Oc1ccc(C[C@@H]2CNCCN2CC2CCCCC2)cc1` reads -6.54%; that for `CCCCN1CCNC[C@H]1Cc1ccc(O)cc1`, 0.57%. In the case of `c1ccc(C[C@H]2CNCCN2CCCCC2CCCCC2)cc1`, the inhibition was 1.44%. As for `Oc1ccc(C[C@H]2CNCCN2CCC23CC4CC(CC(C4)C2)C3)cc1`, the figure is -7.57%. The result for `c1ccc(C[C@H]2CNCCN2CCC23CC4CC(CC(C4)C2)C3)cc1` reads 15.7%; that for `Nc1ccccc1SCC(O)Cn1ccc2ccccc21` (configuration not stated), 0.67%; that for `CN1CCN(CCC(=O)Nc2cccc(F)c2)CC1`, -7.12%.

Turning to `CCOc1ccc(N(CC(=O)N2CCN(Cc3ccccc3)CC2)S(C)(=O)=O)cc1`, the inhibition is 1.84%. In the case of `COc1ccc(N2CCN(C(=O)c3ccc(CSc4ccccc4)cc3)CC2)cc1`, the inhibition is 3.8%. The result for `CCC(=O)N1CCc2cc(S(=O)(=O)NCCC(=O)NCc3ccc(F)cc3)ccc21` reads 5.61%; that for `CN(C(=O)Cc1c(C(=O)O)n(C)c2ccccc12)c1ccc(Cl)cc1`, -0.76%; that for `CCOC(=O)C1CN(S(=O)(=O)c2ccccc2)C1`, -1.91%.

With `CC(C)CC(NS(=O)(=O)c1cccc(C(=O)O)c1)C(=O)O` (configuration not stated), the inhibition is -4.1%. The result for `CSc1cccc(NC(=O)c2ccccc2N(C)S(C)(=O)=O)c1` reads 3.99%; that for `CCc1nnc(NC(=O)[C@@H](NC(=O)c2ccc(C(C)(C)C)cc2)C(C)C)s1`, -2.72%; that for `COc1cc(OC)cc(C(=O)NC(=S)NNC(=O)c2cnccn2)c1`, -6.65%. The result for `O=C(NNC(=S)NC(=O)c1cccnc1)c1ccc(F)cc1` reads 15.9%; that for `O=C(NC(=S)NNC(=O)c1cnccn1)c1ccc(Cl)cc1`, 10.3%.

In the case of `COc1ccc(C(=O)NC(=S)NNC(=O)c2cnccn2)cc1OC`, the inhibition was 31.3%.

`COc1cc2oc(=O)cc(C)c2c(OC)c1OC`: the inhibition is -3.26%. As for `Cc1ccc(NC(=O)C2CCCN(S(=O)(=O)c3cccs3)C2)cc1` (configuration not stated), the figure is 3.27%. As for `COc1ccc(N2C(N)=NC(N)=NC2(C)C)cc1`, the figure is 2.39%; as for `CCOc1ccc(N2C(N)=NC(N)=NC2(C)C)cc1`, -0.23%. The result for `COC(=O)c1ccc(CNC(=O)COC(=O)Cc2ccsc2)cc1` reads 8.65%; that for `O=C(Nc1ccc(F)cc1)c1sc(Cl)nc1-c1ccccc1`, -0.89%. Take `O=C(/C=C/c1ccc(Br)cc1)c1ccco1`: the inhibition was 2.45%. As for `O=C(/C=C/c1ccccc1O)c1ccco1`, the figure is 8.77%. As to `COc1ccc(/C=C/C(=O)Oc2ccc(C)cc2)cc1`, the inhibition was -5.85%. As for `Cc1ccc(-c2cc(-c3ccc(C)cc3)[n+](C)o2)cc1`, the figure is -2.37%; as for `CCOc1cccc(CN(C)CC2CCCN(CCc3ccc(Cl)cc3)C2)c1O` (configuration not stated), -8.67%; as for `CN(Cc1ccccc1OCCO)CC1CCCN(CCc2ccc(Cl)cc2)C1` (configuration not stated), 0.25%.

For `O=C(Nc1c(C(=O)N2CCOCC2)cnn1-c1ccccc1)c1cccc(F)c1`, the inhibition is -2.99%. As for `Cc1ccc2nc(N(CCN3CCOCC3)C(=O)CCS(=O)(=O)c3ccccc3)sc2c1`, the figure is 0.17%.

On to `O=c1[nH]c(-c2ccccn2)nc2ccccc12`, for which the inhibition was -0.6%. The result for `COc1cnc(-c2ccccn2)[nH]c1=O` reads -0.99%.

`O=C(NC1CCCC1)C(c1ccccn1)N(C(=O)c1csnn1)c1ccccc1Br` (configuration not stated): the inhibition is 5.15%.
